Screening data: PubChem, National Center for Advancing Translational Sciences (NCATS)
Most compounds without a hit are left out; they make up all but 12% or so of the library.
PI5P4K alpha inh: qHTS for Inhibitors of phosphatidylinositol 5-phosphate 4-kinase (PI5P4K) | max response, % | Phosphatidylinositol 5-phosphate 4-kinase type-2 alpha (Homo sapiens), P48426 | AID 652105, 2013 | 330,000 compounds, 1.2% hits | PI5P4Kalpha enzyme, ADP-Glo luminescence, 60 min; active compounds read low; active = max response of -50% or lower; inconclusive = between -30% and -50%; inactive = -30% or higher; also: value at the top dose of about 77 µM; % is scaled to controls: 0 for no effect and ±100 for the full control effect
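Quantitative HTS of the MLSMR library against PI5P4Kalpha with substrate. ATP added last at 5 microM final; room temperature, 60 minutes. Remaining ATP depleted, ADP converted and read as luminescence.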
G9a block: qHTS Assay for Inhibitors of Histone Lysine Methyltransferase G9a; G9a H3K9 monomethylation, AlphaScreen, 2 h; Potency, µM (titrated, usually from 102 µM), inactives show at the highest dose activity, negative = inhibition, actives largely listed as inhibitors; 350,000 compounds, 8.8% hits; also: potency is read from the fitted curve at half-maximal effect; % is scaled to controls: 0 for no effect and ±100 for the full control effect; nearly all actives have a fitted effect of over 75% in size
Target sequence (Q96KQ7 913-1193 limits assumed): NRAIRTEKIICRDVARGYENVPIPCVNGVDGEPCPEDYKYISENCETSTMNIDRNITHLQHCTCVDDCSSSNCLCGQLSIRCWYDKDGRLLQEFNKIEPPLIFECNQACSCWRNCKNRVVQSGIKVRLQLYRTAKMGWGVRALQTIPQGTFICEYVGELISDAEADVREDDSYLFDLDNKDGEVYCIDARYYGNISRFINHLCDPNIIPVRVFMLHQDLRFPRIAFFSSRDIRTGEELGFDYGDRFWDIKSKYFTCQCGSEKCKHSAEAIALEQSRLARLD
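Compounds were preincubated with 20 nM G9a for 15 min, after which biotinylated H3K9 peptide (500 nM) and SAM (20 uM) started a 2 h room-temperature reaction. Monomethylated product was quantified by antibody-based AlphaScreen chemiluminescence.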
PLK1 PBD inh: qHTS for Inhibitors of PLK1-PDB (polo-like kinase 1 - polo-box domain): Primary Screen | Serine/threonine-protein kinase PLK1 (Homo sapiens), P53350 | Plk1 PBD binding of FITC phosphopeptide, fluorescence polarization | 360,000 compounds, 2.8% hits | AID 720504, 2013 | Potency, µM, for the others: max response, negative = inhibition, hits mostly inhibitors; also: potency is read from the fitted curve at half-maximal effect; series mostly up to about 57 µM; % is scaled to controls: 0 for no effect and ±100 for the full control effect; nearly all actives have a fitted effect of over 65% in size
HP1b binding inh: HTS for Inhibitors of HP1-beta Chromodomain Interactions with Methylated Histone Tails. AlphaScreen HP1-beta / biotin-H3K9me3 peptide binding. Potency, µM (titrated, usually from 114 µM), inactives show top-dose activity change, negative = inhibition, hits mostly inhibitors. AID 540317, 2011. 390,000 compounds, 0.56% hits; also: potency is read from the fitted curve at half-maximal effect; nearly all actives have a fitted effect of over 70% in size
Target sequence (P83916 whole entry, looked up): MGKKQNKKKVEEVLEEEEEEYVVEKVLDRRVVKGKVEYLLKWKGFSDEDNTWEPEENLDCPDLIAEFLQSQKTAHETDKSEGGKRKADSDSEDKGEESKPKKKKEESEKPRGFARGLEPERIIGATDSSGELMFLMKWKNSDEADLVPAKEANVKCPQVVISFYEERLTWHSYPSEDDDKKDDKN
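AlphaScreen: HP1-beta (50 nM) preformed 30 min with biotin-H3(1-18)K9me3 peptide (50 nM) in PBS pH 7.4, 0.01% Tween-20. Compound added for 30 min at RT, then streptavidin donor/nickel chelate acceptor beads (10 ug/mL) for 30 min.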
BAZ2B block: qHTS Assay for Inhibitors of BAZ2B. AlphaScreen BAZ2B-H3K14Ac peptide displacement. AID 504333, 2011. Potency, µM (titrated, usually from 114 µM), for the others: at the highest dose activity change, negative = inhibition, hits mostly inhibitors. 360,000 compounds, 4.4% hits. Bromodomain adjacent to zinc finger domain protein 2B (Homo sapiens), Q9UIF8; also: potency is read from the fitted curve at half-maximal effect; % is scaled to controls: 0 for no effect and ±100 for the full control effect; nearly all actives have a fitted effect of over 60% in size
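Inhibition is scored as reduced AlphaScreen emission. The BAZ2B/b-H3(5-23)K14Ac complex (50 nM each) in PBS pH 7.4, 0.01% Tween-20 meets compound (up to 110 uM) for 30 min at RT before bead addition.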
JMJD2A Tudor inh: qHTS Assay for Inhibitors of JMJD2A-Tudor Domain; Lysine-specific demethylase 4A (Homo sapiens), O75164; AlphaScreen JMJD2A-Tudor / H3K4me3 peptide binding; Potency, µM (series often up to 114 µM), for inactives: at the top dose activity change, negative = inhibition, hits mostly inhibitors; 390,000 compounds, 4.4% hits; AID 504339, 2011; also: potency is read from the fitted curve at half-maximal effect; % is scaled to controls: 0 for no effect and ±100 for the full control effect; nearly all actives have a fitted effect of over 50% in size
Active calls of the source: *; ? = inconclusive; · = no result given; ! = repeats disagree; [ ] = remark or other dose. Unless noted, calls follow the shape of the dose curve; as a rule, active = well fitted curve in the direction sought with a large enough effect; inconclusive = small, poorly fitted or top-dose-only effect, or another doubt; inactive = no such curve, though single readings can be large; an effect the other way counts as inactive or inconclusive.

SMILES | PI5P4K alpha inh | G9a block | PLK1 PBD inh | HP1b binding inh | BAZ2B block | JMJD2A Tudor inh
N#Cc1ccccc1NC(=O)CSc1ccc([N+](=O)[O-])cn1 | -2 | 50µM* | -18% | 9% | 1% | -1%
Cc1ccc(C)c(NC(=O)CN2C(=O)CCc3ccccc32)c1 | · | ? | · | -7% | 79µM* | ?
COc1ccccc1-c1cc(=O)c2c(O)ccc([N+](=O)[O-])c2o1 | -5 | -10%[59 µM] | 2% | 40% | -3% | -8%
CCc1cccc(C)c1Nc1c(-c2ccsc2)nc2ncccn12 | · | -43%[59 µM] | · | 0% | ? | -35%
Cc1ccc(NC(=O)C(=O)NCC(c2ccc3c(c2)OCO3)N2CCN(c3ccccc3)CC2)cc1 (stereo not drawn) | · | 3%[59 µM] | · | 16%[57 µM] | 2% | -24%
CN1CCc2nc3sc(C(=O)Nc4ccccc4C(F)(F)F)c(N)c3cc2C1 | · | 13µM* | · | 14% | ? | ?
O=C(Nc1ccccc1)C(Cl)C(=O)c1ccccc1 (stereo not drawn) | -2 | 4%[0.501 µM] | 1.5µM* | -10% | 3% | -10%
Cc1ccc(-n2c(C)c([N+](=O)[O-])c3ccc(O)c(CN(C)C)c32)cc1 | -2 | ? | -9% | ? | -37% | -18%
Cc1cc(C)cc(Nc2nc3ccccc3nc2-n2nc(C)cc2C)c1 | · | 82%[59 µM] | · | 226% | 60% | 96%
COc1ccc2c(c1)c1c(c(=O)n(-c3cccc(Cl)c3)c(=O)n1C)n2C | · | -2%[59 µM] | · | 38% | -1% | 3%
Cc1ccc(N2CC(C(=O)N3CCCCCC3)CC2=O)cc1 (stereo not drawn) | -9 | -11% | -6% | 54% | -13% | -11%
CCc1cccc(NC(=O)Cn2c(=O)n(Cc3ccccc3)c(=O)c3c2c2cc(OC)ccc2n3C)c1 | · | -8%[59 µM] | · | 18% | -15% | -9%
O=C(O)c1ccc(NC(=S)NC(=O)c2cccnc2)cc1 | -1 | 79µM* | -2% | -16% | -5% | -2%
CC12C(=O)N(c3ccccn3)C(=O)C1C1C=CC2C1 (stereo not drawn) | 1 | -3% | 30µM* | -5% | 3% | -25%
COc1ccc(N2CCN(S(=O)(=O)c3ccc(-n4cnnn4)c(C)c3)CC2)cc1 | -5 | 7.1µM* | -9% | 21% | -12% | -17%
N/N=C(\Cc1cscn1)c1ccc(O)cc1O | 5 | 10µM* | 6% | 36% | -14% | -14%
Cc1ccc(-n2c(=O)c3ccc(C(=O)NCc4ccco4)cc3n(Cc3ccccc3Cl)c2=O)cc1 | · | 1.6µM* | · | 25% | · | -10%
CCN(CC)CCC(=O)N1C/C(=C/c2ccccc2)C(=O)/C(=C\c2ccccc2)C1 | 16 | · | -15% | 20% | · | -24%
S=c1[nH]nc(-c2ccccc2Cl)n1CC1CCCO1 (stereo not drawn) | -6 | 5µM* | -5% | 29% | -30% | 40µM*
N#CSCC(=O)c1cccc2ccccc12 | -3 | ? | 11µM* | 26% | 5% | -10%
CCCCCn1c(=O)[nH]c2cc(C(=O)N3CCN(c4cccc(C)c4)C(C)C3)ccc2c1=O (stereo not drawn) | · | -2%[59 µM] | · | 20% | -1% | -16%
Cc1ccc(CNC(=O)CCC2CCCN(Cc3cccc4ncccc34)C2)o1 (stereo not drawn) | 4 | 5% | -9% | 2% | -2% | -20%[57.1 µM]
O=C(O)Cn1cnc2ccccc2c1=O | · | -22% | -2% | 24% | -30% | -1%
NC(=O)c1ccc(N=Cc2c(O)ccc3ccccc23)cc1 | 6 | · | -18% | 5% | · | ?
COCCCNC(=O)c1cc(S(=O)(=O)N2CCOCC2)ccc1SCc1cccc(OC)c1OC | 2 | 32µM* | -13% | 16% | 5% | -3%
SMILES | PI5P4K alpha inh | G9a block | PLK1 PBD inh | HP1b binding inh | BAZ2B block | JMJD2A Tudor inh
CCOC(=O)CSc1ccc(C(=O)N2CCN(C)CC2)cc1[N+](=O)[O-] | 3 | 45µM* | -5% | 31% | 11% | -7%
CN(C)C(=O)c1ccc(N=Nc2c(O)c3ccccc3[nH]c2=O)cc1 | -76* | · | -11% | -13% | · | -16%
CCOc1ccc(Cn2nnc(C(=O)Nc3cccc(SC)c3)c2N)cc1 | · | 3%[59 µM] | · | 49% | 1% | 0%
Cn1cccc1Cc1nnc(SCC(=O)N2CCCCCC2)n1CCc1ccccc1 | 3 | 50µM* | -7% | 44% | -35% | -19%
CCOC(=O)c1c(/N=C/c2ccc(O)cc2O)sc2c1CCC2 | · | -10%[59 µM] | · | · | ? | ·
COc1ccc(-c2nc(CCNC(=O)c3ccco3)cs2)cc1OC | 4 | ? | -3% | 15% | -9% | -16%
COC1(C(F)(F)F)NC(=O)N(c2ccc(F)cc2)C1=O (stereo not drawn) | · | 4%[59 µM] | · | 12% | -21% | -15%
C=CCNc1nc(-c2sc(NC(=O)CC)nc2C)cs1 | -8 | 8.9µM* | ? | -3% | ? | -30%
CCOc1cc(CO)cc(Br)c1OCC(=O)O | -3 | · | -6% | 27% | · | -26%
COc1ccccc1C(=O)/C=C/c1ccc(N2CCCCC2)c([N+](=O)[O-])c1 | -6 | 13µM* | -14% | 32µM* | 6.3µM* | 8.9µM*
Cc1nc(SCC(N)=O)c(C#N)c(C)c1C | 1 | -3% | -11% | 50% | 3% | -11%
COc1ccc(OC)c(N2C(=O)c3ccccc3C2c2nnnn2-c2ccc3c(c2)OCCO3)c1 (stereo not drawn) | -1 | · | -11% | · | · | ·
COc1cc(C(C)=O)ccc1OC(=O)c1cc2cccc(OC)c2oc1=O | -9 | 35µM* | ? | 36% | -30% | -9%
COc1cc(/C=C2\SC(=S)N(NC(C)=O)C2=O)ccc1OC(=O)c1ccco1 | -12 | · | -8% | -9% | · | ?
O=C(O)CSC1=NC(=Nc2ccc(Cl)cc2)C2(CCCCC2)N1c1cccc(C(=O)O)c1 | -7 | 4.5µM* | 1% | ? | ? | 22µM*
COCCCN1C(=O)C(=O)/C(=C(/O)c2ccc(S(=O)(=O)N3CCOCC3)cc2)C1c1ccc(C(C)C)cc1 (stereo not drawn) | -1 | · | -14% | 16% | -12% | 1%
Cc1cc(C)c2nc(N3C(=O)C(O)=C(C(=O)c4ccco4)C3c3ccc(O)cc3)sc2c1 (stereo not drawn) | -65* | ? | 19µM* | -8% | ? | ?
COc1cc(OC)cc(C(=O)NC(=S)Nc2cccnc2)c1 | 2 | ? | -14% | 15% | -15% | -8%[11.4 µM]
O=[N+]([O-])c1cc([N+](=O)[O-])c(Oc2ccc(Br)cc2Br)cc1NN1CCCCC1 | 0 | 16µM* | ? | ? | ? | 10µM*
COc1cc(-c2cc(OC)c3c(C)oc(C)c3c(=O)c2)ccc1OC(=O)c1ccc(C)cc1 | · | -28%[59 µM] | · | 23% | -31% | -34%
COc1cc(CNCc2ccccc2)ccc1OCC(O)c1ccccc1 (stereo not drawn) | -10 | 11µM* | -6% | -8% | ? | 20µM*
